# hNpr1 antagonist – Natriuretic polypeptide receptor (hNpr1) antagonism - Primary qHTS; Atrial natriuretic peptide receptor 1 (Homo sapiens), P16066; HEK293 hNpr1 GloSensor cGMP, ANP-stimulated luminescence; Potency, µM (doses to about 46.3 µM), for the others: at the highest dose activity change, negative = inhibition, actives largely listed as inhibitors; actives 1.6% (n = 76,000); calls by dose curve; note: % is set by controls: 0 for no effect and ±100 for the full control effect; nearly all actives have a fitted effect of over 60% in size
#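 Compound pre-incubated 30 min at room temperature on GloSensor-loaded HEK293 cells stably carrying hNpr1 and the pGS-40F cGMP biosensor. Stimulation uses hNppA at 0.1 nM final; luminescence is taken at baseline and 20 min post-agonist.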
# HEK cytotox – Cytotoxic Profiling in HEK 293 Cell Line of Diverse Libraries Using Quantitative High-Throughput Screening; HEK 293 viability, ATP luminescence (CellTiter-Glo), 48-72 h; Potency, µM (top dose mostly 115 µM), inactives show at the highest dose activity change, negative = cytotoxicity, most hits filed as inhibitors; actives 6.6% (n = 94,000); note: % is set by controls: 0 for no effect and ±100 for the full control effect; nearly all actives have a fitted effect of over 60% in size
#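 qHTS cytotoxicity; HEK 293, 250 cells/well; compound pinned; 48 or 72 hr, 37 degree Celsius, 5% CO2, 95% humidity; CellTiter-Glo, 10 min RT; luminescence (ATP).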
# GPT2 inh – Primary qHTS assay for inhibitors of Glutamate pyruvate transaminase 2 (GPT2) | Recombinant GPT2, coupled pyruvate oxidase/HRP Amplex Red fluorescence | Alanine aminotransferase 2 (Homo sapiens), Q8TD30 | Potency, µM (titrated, usually from 57.7 µM), for the others: at the top dose activity change, negative = inhibition, most hits filed as inhibitors | actives 0.25% (n = 100,000); note: % is set by controls: 0 for no effect and ±100 for the full control effect; nearly all actives have a fitted effect of over 60% in size
#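 Fluorescence read-out: pyruvate from GPT2 turnover coupled to pyruvate oxidase, HRP and Amplex Red (0.2mM ThPP, 0.2U/mL PO and HRP, 50uM Amplex final). Substrates 250uM a-KG, 2mM L-alanine; enzyme 10ng/uL; 30 min RT.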
# FLuc inh – Firefly luciferase inhibition profiling of diverse chemical library using quantitative high-throughput screening; purified P. pyralis luciferase, luminescence, biochemical; Potency, µM (titrated, usually from 115 µM), actives largely listed as inhibitors; AID 1347043, 2019; actives 2.5% (n = 76,000); Luciferin 4-monooxygenase (Photinus pyralis), P08659; note: % is set by controls: 0 for no effect and ±100 for the full control effect; nearly all actives have a fitted effect of over 65% in size
# Target sequence (P08659 whole entry, looked up): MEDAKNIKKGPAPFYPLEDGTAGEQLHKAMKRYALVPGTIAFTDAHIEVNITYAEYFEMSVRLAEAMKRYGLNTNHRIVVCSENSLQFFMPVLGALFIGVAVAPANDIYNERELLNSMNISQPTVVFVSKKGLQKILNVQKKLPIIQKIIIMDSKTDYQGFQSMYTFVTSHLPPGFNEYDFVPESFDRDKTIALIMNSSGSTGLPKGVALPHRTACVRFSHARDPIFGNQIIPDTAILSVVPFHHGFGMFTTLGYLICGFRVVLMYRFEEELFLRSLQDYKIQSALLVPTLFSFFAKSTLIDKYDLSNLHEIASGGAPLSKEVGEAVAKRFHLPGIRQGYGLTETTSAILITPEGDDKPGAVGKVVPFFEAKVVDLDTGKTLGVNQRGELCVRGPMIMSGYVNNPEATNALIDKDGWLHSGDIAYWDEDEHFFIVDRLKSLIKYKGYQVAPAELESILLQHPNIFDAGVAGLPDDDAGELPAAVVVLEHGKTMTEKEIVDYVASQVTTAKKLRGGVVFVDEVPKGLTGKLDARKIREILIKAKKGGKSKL
#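 FLuc 10nM, D-luciferin 10uM, ATP 10uM, Mg acetate 10mM, Tris acetate pH 7.5, Tween/BSA; cpd qHTS; enzyme added last; CCD luminescence.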
# 3T3 cytotox – Cytotoxic Profiling in NIH 3T3 Cell Line of Diverse Libraries Using Quantitative High-Throughput Screening; NIH 3T3 viability, CellTiter-Glo ATP luminescence, 48-72 h; Potency, µM (titrated, usually from 96.7 µM), for the others: at the top dose activity change, negative = cytotoxicity, most hits filed as inhibitors; actives 4.3% (n = 94,000); AID 1345082, 2018; note: % is set by controls: 0 for no effect and ±100 for the full control effect; nearly all actives have a fitted effect of over 55% in size
#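 First NIH 3T3 cells are plated at 400 cells/well; next compound is pinned in; then plates incubate 48 or 72 hr at 37 °C; finally CellTiter-Glo is added and luminescence read after 10 min.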
# Npr1 antag conf – Natriuretic polypeptide receptor (hNpr1) antagonism - Confirmation | shares compounds with hNpr1 antagonist | HEK293 hNpr1 cGMP GloSensor luminescence, ANP-stimulated | Potency, µM (series often up to 57.6 µM), for inactives: top-dose activity change, negative = inhibition, hits mostly inhibitors | actives 76% (n = 1,400); calls by dose curve; note: nearly all actives have a fitted effect of over 70% in size
# Npr2 selectivity – Natriuretic polypeptide receptor (hNpr2) antagonism - Subtype selectivity assay; actives 67% (n = 1,400); HEK293 hNpr2 GloSensor cGMP luminescence, CNP-stimulated; AID 1347046, 2019; Potency, µM (highest dose often 57.6 µM), for the others: at the highest dose activity change, negative = inhibition, most hits filed as inhibitors; shares compounds with hNpr1 antagonist; calls by dose curve; note: nearly all actives have a fitted effect of over 70% in size
# FLuc inh counter – Natriuretic polypeptide receptor (hNpr1) antagonism - Confirmation firefly luciferase (FLuc) inhibition counterscreen; shares compounds with hNpr1 antagonist; purified FLuc enzyme, luminescence, Km substrate; Potency, µM (top dose mostly 57.6 µM), inactives show at the top dose activity change, negative = inhibition, usual class: inhibitors; actives 0.7% (n = 1,400); AID 1347047, 2019; note: 0% is about no effect
# GloSensor cGMP – Natriuretic polypeptide receptor (hNpr1) antagonism - Counterscreen GloSensor control cell line; shares compounds with hNpr1 antagonist; HEK293 GloSensor cGMP, SNP-stimulated, luminescence; Potency, µM (series often up to 57.6 µM), for inactives: at the highest dose activity change, negative = inhibition, most hits filed as inhibitors; actives 69% (n = 1,400); calls by dose curve; note: % is set by controls: 0 for no effect and ±100 for the full control effect; nearly all actives have a fitted effect of over 70% in size
# * = called active by the depositor; i = inactive; ? = inconclusive; . = no result given; [ ] = dose if it differs, or a comment. Compounds with a hit are over-represented: about 10% of the library has one in this group of screens. Unless noted, calls come from the whole dose curve; as a rule, active = well fitted curve in the direction sought with a large enough effect; inconclusive = small, poorly fitted or top-dose-only effect, or another doubt; inactive = no such curve, though single readings can be large; an effect the other way counts as inactive or inconclusive. Potency is the fitted concentration of half-maximal effect.
SMILES,hNpr1 antagonist,HEK cytotox,GPT2 inh,FLuc inh,3T3 cytotox,Npr1 antag conf,Npr2 selectivity,FLuc inh counter,GloSensor cGMP
COc1ccc(C2Cn3nnc(C(=O)N4CCN(C(=O)c5cccc(C)c5)CC4)c3CO2)cc1 (configuration not stated),14µM*,8.9µM*,3%,i,?,19µM*,22µM*,5%,14µM*
COc1ccc(CN2C=C(C(=O)OCc3nc(-c4ccc(F)cc4)no3)C(C)=NS2(=O)=O)cc1,?,?,i,i,?,.,.,.,.
COc1ccc(CCC(=O)N2CCC3(CC2)CC(OC)CCO3)cc1 (configuration not stated),7%,5%,-28%,i,-20%,.,.,.,.
COc1cccc(CC(=O)N2CCCn3nc(C)c(-c4ccccc4-c4ccccc4)c32)c1,?,?,5%[88.5 µM],i,79µM*,?,31µM*,2%[86.2 µM],-25%[86.2 µM]
CN1CCC2(C1)CN(CC1CC1)c1ccc(C(=O)NC3CCC3)cc12 (configuration not stated),-3%[70.6 µM],?,?,i,?,.,.,.,.
O=C(Cc1ccsc1)N1CCC(Cc2nc(-c3ccc(F)cc3)no2)CC1,5µM*,?,?,i,?,4.8µM*,4.8µM*,3%,3.9µM*
O=C(NCCc1cccnc1)c1cc2n(n1)CC(c1ccc(Br)cc1)OC2 (configuration not stated),11µM*,40µM*,i,i,?,19µM*,19µM*,0%,12µM*
COc1ccc(CC(=O)NC2CCN(c3cc(-c4ccc(OC)cc4)[nH]n3)CC2)cc1,-25%,?,-16%,i,?,?,?,0%,-27%
COc1cccc(-c2noc(CC3CCN(C(=O)c4ccc(C)cc4)CC3)n2)c1,3.5µM*,?,1%,i,?,4.8µM*,5.4µM*,2%,4.3µM*
O=C(NCc1ccc(F)c(F)c1)c1ccc2nnc(-c3cc(C(F)(F)F)cc(C(F)(F)F)c3)n2c1,.,?,0%,.,?,.,.,.,.
N#Cc1ccccc1CN1CCCC(C(=O)NCc2ccccc2)CCNC(=O)CC1 (configuration not stated),4µM*,i,i,i,-11%,14µM*,6.1µM*,3%,15%
COc1ccc(-c2noc(CN3CCCCC3c3cccc(F)c3)n2)c(OC)c1OC (configuration not stated),0%,?,-13%,i,?,.,.,.,.
CCOc1ccc(CC(=O)N2CCCN(S(C)(=O)=O)c3ccccc32)cc1OCC,7%,-13%,-7%,i,-13%,.,.,.,.
COc1ccc2nccc(C(=O)CC[C@@H]3CCN(CC#Cc4cc(F)cc(F)c4F)C[C@@H]3C(=O)O)c2c1,.,.,2%,.,.,.,.,.,.
COCc1nc(-c2ccc(OC3CN(C(=O)c4cccc(OC)c4)C3)cc2)no1,?,?,i,i,?,.,.,.,.
Fc1ccc(CN2CCC(Oc3ccccc3-c3nc(-c4cnccn4)no3)C2)cc1F (configuration not stated),-18%,25µM*,-3%,i,?,?,-29%,-16%,0%
CCc1ccc(CN2CCC3(CC2)Cc2ccccc2CNC3=O)cc1,.,?,i,.,?,.,.,.,.
O=C(c1ccc(F)c(Cl)c1)N1CCN(C(=O)c2nnn3c2COC(c2ccccc2)C3)CC1 (configuration not stated),13µM*,?,i,i,?,22µM*,24µM*,1%,22µM*
O=C(c1ccccc1)N1CCC2(CC1)Cc1ccccc1NC2=O,0%[70.6 µM],?,-5%[88.5 µM],i,?,.,.,.,.
O=C1NCCOCCN(S(=O)(=O)c2ccc3c(c2)CCC3)[C@H]2CCC[C@@H]12,0%,-17%,4%,i,-29%,.,.,.,.
CC(C)Oc1ccc(CN2C[C@@H](CO)[C@H](c3ccncc3)C2)cc1,11µM*,40µM*,0%,i,-15%,?,?,1%,27µM*
NC(=O)c1cccc(-c2cc3c(cn2)CN(Cc2ccncc2)CCN3)c1,-15%[70.6 µM],-17%[172 µM],5%[88.5 µM],?,?,.,.,.,.
Cn1nc(C(=O)N2CCn3nc(Cc4ccccc4)cc3C2)ccc1=O,-1%,-20%,-12%,i,-30%,.,.,.,.
CCCCn1c(=O)c(C(=O)NC)nc2cccnc21,.,i,i,.,1%[138 µM],.,.,.,.
COc1ccc(OC)c(NC(=O)N2CCCN(C)c3ccccc32)c1,?,?,i,i,?,?,12µM*,0%,-2%
CCOc1ccc(CC(=O)N2CCC(Cc3nc(-c4ccc(OC)cc4)no3)CC2)cc1,4.5µM*,?,?,i,?,2.7µM*,3.9µM*,-1%,3.4µM*
